# According to PubChem BioAssay AID1778 (Sanford-Burnham Center for Chemical Genomics, 2009):
# Values joined by “and” are separate entries in the source; they are usually repeats but may differ in a detail not shown here. Identical values can stand only once. The whole screen tested about 290,000 compounds, of which about 260 (0.09%) were called active. This excerpt belongs to a sample that is enriched for actives. Entries with a potency or affinity are not part of this list. Values without a mark were called inactive. No stated cut-off is given here; in the data, active means inhibition above about 50%; inactive means the rest.
# Molecular target: Kappa-type opioid receptor (Homo sapiens) (UniProt P41145)
# Experiment: KOR antagonists, beta-arrestin recruitment, cell-based, luminescence, uHTS (AID 1778)
# Conditions: antagonist mode, stronger effect = higher value; at 10 µM unless noted
# Sequence of Kappa-type opioid receptor (Homo sapiens) (P41145 whole entry, looked up): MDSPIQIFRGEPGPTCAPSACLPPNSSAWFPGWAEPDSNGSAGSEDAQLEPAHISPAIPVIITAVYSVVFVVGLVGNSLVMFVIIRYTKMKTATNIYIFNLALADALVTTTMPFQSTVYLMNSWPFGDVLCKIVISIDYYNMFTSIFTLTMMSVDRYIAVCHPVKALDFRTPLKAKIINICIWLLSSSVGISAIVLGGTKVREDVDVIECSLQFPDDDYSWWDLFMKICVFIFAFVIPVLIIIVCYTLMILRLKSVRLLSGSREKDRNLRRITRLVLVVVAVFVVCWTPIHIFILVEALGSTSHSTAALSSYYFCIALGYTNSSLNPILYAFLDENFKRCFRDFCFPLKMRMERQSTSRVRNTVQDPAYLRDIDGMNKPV
row,SMILES,inhibition
1,COc1ccccc1OC(C)C(=O)NNC(=S)NC1CCCC1 (centres undefined),1.5%
2,CNc1ccc(OC(F)F)cc1C(=O)c1ccccc1,17.2%
3,O=C(NNC(=O)c1ccccc1[N+](=O)[O-])c1ccccn1,-1.3% [at 20 µM]
4,CCCCN1C(=O)/C(=C/C=C2\N(C)c3ccccc3C2(C)C)SC1=S,6.8%
5,O=C(Nc1ccccc1)c1ccc(Nc2c([N+](=O)[O-])cc([N+](=O)[O-])c3ccccc23)cc1,20.1%
6,CCOc1ccc(CNc2ccc3c(c2)nc(C)n3C)cc1,7.3%
7,CCCSc1cc(NCCOC(C)=O)c([N+](=O)[O-])c2nonc12,-12.8%
8,Cc1cc(OCC(=O)Nc2ccc(S(=O)(=O)N3CCN(C)CC3)cc2)ccc1Cl,-13.3%
9,C(=N\Nc1nc(-c2cccnc2)nc2ccccc12)/c1ccccc1,-5.2%
10,COc1ccccc1N1CCN(CC(=O)c2c(C)[nH]c3ccccc23)CC1,-0.2%
11,C/C(=N\NC(=O)C1COc2ccccc2O1)c1cccs1 (centres undefined),-9.2%
12,CC(C(=O)O/N=C(\N)c1ccccn1)c1ccc([N+](=O)[O-])cc1 (centres undefined),-1.4%
13,Cc1ccc(/C=C2\SC(=S)N(c3cccnc3)C2=O)cc1,-11.9%
14,CCOC(=O)c1cc2cc(CC(=O)c3ccc(OCC)cc3O)ccc2o1,-2%
15,COCC1CCN(C(=O)c2cc(COc3ccc(-n4cncn4)cc3)on2)C1 (centres undefined),-15.5%
16,Cc1cc(C(C)(C)C)oc1C(=O)N(CC(=O)NC1CCCC1)Cc1ccccc1Cl,0.8%
17,O=C(Cc1cccs1)Nc1ccccc1C(=O)O,27.3%
18,COc1ccc(C2=NN(C(=O)c3cccs3)C(c3ccccc3OC)C2)cc1OC (centres undefined),3.2%
19,Cc1c(NCc2cc(Cl)cc(Cl)c2O)c(=O)n(-c2ccccc2)n1C,22.8%
20,Oc1[nH]c2ccc(Br)cc2c1N=NC(=S)N1CCOCC1,49.6%
21,COc1ccc(C)cc1N(C(=O)c1ccco1)C(C(=O)NC1CCCC1)c1ccc(N2CCOCC2)cc1 (centres undefined),5.8%
22,Cc1ccc(-c2ccc(C(=O)O)c(C)n2)cc1,21%
23,Cc1ccc2oc(Nc3nc(C)cc(C)n3)nc2c1,12.4%
24,Cc1[nH]oc(=O)c1N=Nc1ccccc1,-11%

row,SMILES,inhibition
1,Cc1ccc(Nc2cc(C)nn2-c2nc(C)cc(C)n2)cc1,2%
2,O=C(COc1ccc2c(C(F)(F)F)cc(=O)oc2c1)NCc1cccs1,-40.4%
3,O=Nc1ccc(O)c2ncccc12,7.2%
4,Cc1ccc(CN(C(=O)Cn2nnc3ccccc32)C(C(=O)NCc2ccco2)c2cccs2)cc1 (centres undefined),17.9%
5,C(=C\CSc1ncn[nH]1)/CSc1ncn[nH]1,0.4%
6,Cc1ccc(-c2nc(N/N=C/c3ccncc3)c3ccccc3n2)cc1,2.4%
7,CCCc1nc2oc3c(N4CCNCC4)ncnc3c2c2c1CCCC2,14.5%
8,COc1ccc(C)cc1NC(=O)C(Sc1nnc(Nc2cc(C)ccc2OC)s1)c1ccccc1 (centres undefined),-5.6%
9,O=c1cc(-c2ccccc2)nc(Cc2c(Cl)cccc2Cl)[nH]1,29.4%
10,Cc1ccc(CNC(=O)C2CCCN(c3nc4ccccc4o3)C2)cc1 (centres undefined),-1.2%
11,CC(=O)Nc1ccc(NC(=O)c2nc(S(=O)(=O)Cc3ccccc3)ncc2Cl)cc1,23.7%
12,O=C(NNc1ccccn1)C(c1ccccc1)c1ccccc1,11.4%
13,Cc1nc2cncc(Br)c2n1C,-11.9%
14,CCn1c(O)c(N=NC(=S)NCC2CCCO2)c2ccccc21 (centres undefined),60.6% (active)
15,CCOc1ccc(/C=C2\SC(=S)N(C(C(=O)O)c3ccccc3)C2=O)cc1OC (centres undefined),9.7%
16,CN(Cc1cnn(-c2ccccc2)c1)C(=O)C1CCC(=O)N(C2CC2)C1 (centres undefined),9.1%
17,CCCCN(C)CC(O)Cn1cc(/C=C/C(=O)c2cccs2)c2ccccc21 (centres undefined),19.9%
18,CN(C)C(=O)c1c2c(nc3ccccc13)-c1ccccc1CC2,7.9%
19,COc1ccc(C(=O)/C=C/C(=O)N(CC(=O)NC2CCCCC2)Cc2ccccc2OC)c(O)c1,56.3% (active)
20,O=C(NCc1ccccc1Cl)c1cc(=O)[nH]c2ccccc12,4.5%
21,O=C(Nc1nccs1)c1cc(Cl)ccc1[N+](=O)[O-],8.6%
22,CCc1cc2c(=O)[nH]c(Cc3ccccc3)nc2s1,-15.3%
23,Cc1nc(CSc2ccc(Cl)cc2)cs1,1.3%
24,Cc1ccc(-c2nnn(CC(=O)N(c3ccccc3)C(C(=O)NC3CCCC3)c3ccncc3)n2)o1 (centres undefined),5.7%

row,SMILES,inhibition
1,O=C(Nc1cccnc1)c1ccccc1Cl,21.5% [at 20 µM]
2,Cc1ccc(C)c(NC(=S)NC(NC(=O)OCc2ccccc2)C(Cl)(Cl)Cl)c1 (centres undefined),-2%
3,COc1ccc(SCC(=O)c2cc(C)c(OC(=S)N(C)C)c(C)c2)cc1,-46.3%
4,COc1ccc(C(=O)/C=C/C(=O)N(Cc2ccc3c(c2)OCO3)C(C(=O)NC2CCCCC2)c2ccncc2)c(O)c1 (centres undefined),15.5%
5,CN(CCCNC(=O)C1CCN(S(=O)(=O)N2CCC3(CC2)OCCO3)CC1)Cc1ccccc1,-79.2%
6,CCC(=O)NC1CC2CCCC(C1)N2Cc1ccc(C)cc1 (centres undefined),2.1%
7,Cc1sc2c(c1C)C(=O)NC(c1cccc(O)c1)N2 (centres undefined),9.3%
8,Cc1cc(C)nc(Nc2nc3ccccc3o2)n1,17.6%
9,CCOc1cccc(C(=O)N(Cc2cccc(F)c2)C2CCS(=O)(=O)C2)c1 (centres undefined),-33.2%
10,CCOc1ccc2nc(N3C(=O)/C(=C/c4ccccc4)NC3=S)sc2c1,13.6%
11,CC(C)(C)C(=O)/C(C#N)=C/c1cccs1,1.1%
12,Cc1ccc(SCC(=O)N2CCc3ccccc32)cc1,-4.7%
13,C/C(=N/NC(=O)CNC(=O)c1ccccn1)c1ccc([N+](=O)[O-])cc1,6.2%
14,O=C(O)CSc1cccc2cccnc12,-59.2% and -13%
15,O=C(O)c1ccccc1S(=O)(=O)NCC(O)COc1ccc(Br)cc1 (centres undefined),22.9%
16,Oc1ccc(N=Nc2c(O)ccc3ccccc23)cc1,32%
17,O=C(Nc1nnc(-c2ccco2)o1)c1ccc2ccccc2c1,89.7% (active)
18,CC(=O)NC1CC2CCCC(C1)N2Cc1ccc(C)cc1 (centres undefined),-10%
19,O=C1COc2ccc(S(=O)(=O)NCc3ccc(Cl)cc3)cc2N1,-23.4%
20,CC1(C)CC(=O)c2cc(OCC(=O)NCCN3CCOCC3)ccc2O1,-16.7%
21,CN1CCN(C2CC(=O)N(CCc3ccccc3)C2=O)CC1 (centres undefined),10.4%
22,C/C(=N\NC(=O)c1cc2ccccc2cc1O)c1cccs1,1.2%
23,O=C(OCn1ncc(Br)c(Br)c1=O)c1c(F)cccc1F,28%
24,CCOC(=O)C1CCN(C(=O)c2ccccc2CCc2ccccc2)CC1,12.9%

row,SMILES,inhibition
1,CSCCNC(=O)c1ccc(OC2CCN(S(=O)(=O)N(C)C)CC2)cc1,11.7% [at 20 µM]
2,O=C(O)/C=C/c1cccnc1,17.9%
3,COc1ccc(CCN2C(=O)C(Oc3ccccc3C)C2c2ccc3c(c2)OCO3)cc1 (centres undefined),-11%
4,COc1cccc(N=Nc2ccc(O)c3ncccc23)c1,62.9% (active)
5,Cc1[nH]c2ccccc2c1/C=N/n1cnnc1,-34.7%
6,CCO/C(=C/c1sc2ccc(OC)cc2[n+]1CCCS(=O)(=O)[O-])CC,2.7%
7,N=C1SCC(=O)N1c1nc(-c2ccccc2)cs1,23.4%
8,O=C(O)c1nnn(-c2cc(C(F)(F)F)cc(C(F)(F)F)c2)c1-c1ccccc1,7.9%
9,CCc1nnc(NC(=O)CSc2nnc(CNc3cccc(Cl)c3)n2CC)s1,-7.1%
10,S=c1sc2c(N3CCN(Cc4ccccc4)CC3)ncnc2n1-c1ccccc1,-18%
11,CCN(CC)c1cc(NCCO)c([N+](=O)[O-])c2nonc12,-13.9%
12,S=c1sc2c(N3CCOCC3)ncnc2n1-c1ccccc1,-30.9%
13,CCc1ccc(-n2c(=O)c3c(C)c(C(=O)N(C)C)sc3n(CC(=O)NCc3ccco3)c2=O)cc1,-11.4%
14,COc1ccccc1NC(=O)CN1CC(=O)Nc2ccccc21,0%
15,Cc1c(N=c2scc(-c3ccccc3)n2C)c(=O)n(-c2ccccc2)n1C,16.6%
16,O=[N+]([O-])c1c(Nc2ccccc2O)ccc2nonc12,35.9%
17,O=C(Oc1c(Cl)cc(Cl)c2cccnc12)c1cccc([N+](=O)[O-])c1,99.6% (active)
18,Cc1ccc(N(C(=O)CNC(=O)c2ccco2)C(C(=O)NCC2CCCO2)c2ccccc2)cc1 (centres undefined),-12.5%
19,O=C(NNC1=Nc2ccccc2SC1)c1ccccc1F,10.4%
20,O=C(O)CCC(=O)N1N=C(c2cccs2)CC1c1cccc([N+](=O)[O-])c1 (centres undefined),-24.4% [at 20 µM]
21,O=C1c2ccccc2C(=O)N1c1ncc(Cc2ccc(Cl)cc2)s1,-50.6%
22,O=c1cc(-c2ccccc2)[nH]n1-c1nc2ccccc2[nH]1,11.5%
